This is an account of results in PubChem BioAssay (NCATS).

A number with no mark means an inactive call. Results filed as inconclusive are left out. The source made the active and inactive calls. The call rests on the fitted dose curve; in most records, active means well fitted curve in the direction sought with a large enough effect; inconclusive means small, poorly fitted or top-dose-only effect, or another doubt; inactive means no such curve, though single readings can be large; an effect the other way counts as inactive or inconclusive. Where a SMILES comes first, the peptide text is derived from it. The star is where a group is joined. PhAc = O=C(Cc1ccccc1)*

In experiment [1] the target is Glutathione peroxidase 1 (Homo sapiens) (UniProt P07203). The experiment is described as follows: Primary qHTS Assay for Inhibitors of Recombinant Selenoprotein Glutathione Peroxidase 1 (GPX1) (AID 1845191). Further: nearly all actives have a fitted effect of over 65% in size. A digest of the protocol: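 GR-coupled readout: NADPH consumption tracked by fluorescence, ex 340/em 450 nm, at t=0 and after 15 min at RT. Final mix 10 nM GPX1, 1 mM GSH, 0.5 mM CHP, 0.5 mM NADPH, 100 nM GR, 0.01% BSA, following 30 min enzyme–compound preincubation.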
Glutathione peroxidase 1 (Homo sapiens), sequence (P07203 whole entry, looked up): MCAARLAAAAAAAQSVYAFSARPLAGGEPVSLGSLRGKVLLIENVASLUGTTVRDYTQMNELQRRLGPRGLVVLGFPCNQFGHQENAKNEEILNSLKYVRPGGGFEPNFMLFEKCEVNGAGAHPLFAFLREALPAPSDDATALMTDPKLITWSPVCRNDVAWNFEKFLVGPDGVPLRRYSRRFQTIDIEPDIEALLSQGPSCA
Background: In qHTS, concentration-response curves come from the screen itself.

Experiment [2] concerns the target Phospholipid hydroperoxide glutathione peroxidase GPX4 (Homo sapiens) (UniProt P36969). Description: Primary qHTS Assay for Inhibitors of Recombinant Selenoprotein Glutathione Peroxidase 4 (GPX4) (AID 1845192). Further: nearly all actives have a fitted effect of over 65% in size. A digest of the protocol:
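Steps: GPX4 plus compound, 30 min RT; add GR/GSH/NADPH master mix; start with cumene hydroperoxide; read 340/450 nm fluorescence at 0 and 15 min. Finals were 200 nM GPX4, 1 mM GSH, 0.5 mM CHP, 0.5 mM NADPH, 100 nM GR.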

For experiment [3], the target named is Luciferin 4-monooxygenase (Photinus pyralis) (UniProt P08659). Description: Primary firefly luciferase (FLuc) qHTS assay for identification of artifact compounds. (AID 1845220). Further: nearly all actives have a fitted effect of over 60% in size. The gist of the method: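 D-luciferin and ATP (10 uM each, final) in Tris acetate buffer pH 7.6 were incubated with compounds for 15 min at room temperature. The reaction was started with 10 nM Photinus pyralis luciferase and luminescence read after 5 min. Percent inhibition was fitted to a 4-parameter Hill equation.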

The nature of experiment [4]: Primary fluorescence-based thiol-reactive (MSTI) qHTS assay for identification of artifact compounds. (AID 1845221). Further: nearly all actives have a fitted effect of over 65% in size. Further: potency means the concentration at half of the fitted maximal effect. A digest of the protocol: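 Probe: MSTI 4 uM, PBS pH 7.4, 2% DMSO. Incubation 1 h, RT, light-protected. Readout fluorescence 525/598 nm.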

Phospholipid hydroperoxide glutathione peroxidase GPX4 (Homo sapiens), sequence (P36969 whole entry, looked up): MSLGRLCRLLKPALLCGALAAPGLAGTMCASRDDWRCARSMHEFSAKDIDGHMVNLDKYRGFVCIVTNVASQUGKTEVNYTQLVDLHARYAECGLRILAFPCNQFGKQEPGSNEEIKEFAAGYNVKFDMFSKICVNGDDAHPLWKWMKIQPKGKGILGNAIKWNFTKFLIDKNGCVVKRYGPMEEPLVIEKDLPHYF

In the case of `C=C1C(O)CCC2(C)CC3(OC)OC(=O)C(C)=C3CC12` (stereo not drawn), the Potency result in experiment [1], in experiment [2], in experiment [3] and in experiment [4] was “inactive” each time.
For the molecule `C=CC(C)(CCC=C(C)C)O[C@@H]1O[C@H](CO)[C@@H](O)[C@H](O)[C@H]1O` (stereo partly drawn), the Potency entry in experiment [1], in experiment [2], in experiment [3] and in experiment [4] was “inactive” in each case.
In the case of `O=C(O)[C@H](Cc1ccccc1)Oc1ccc(-c2ccccc2)cc1`, the Potency result in experiment [1], in experiment [2], in experiment [3] and in experiment [4] was “inactive” throughout.
Take `CCC1(O)CC2c3cc(OC)c(OC)cc3CCN2CC1CC(C)C` (stereo not drawn): the Potency result in experiment [1], in experiment [2], in experiment [3] and in experiment [4] was “inactive” throughout.
For `COc1cc(/C=C/C(=O)O[C@@H]2C[C@@](O)(C(=O)O)C[C@@H](O)[C@@H]2O)ccc1O`, the Potency result in experiment [1], in experiment [2] and in experiment [3] was “inactive” each time. Moreover, the Potency in experiment [4] was 6.56 µM (active).
With `Cc1ccc(Cl)cc1N(CC(=O)Nc1c(F)cccc1F)S(C)(=O)=O`, the Potency entry in experiment [1], in experiment [2], in experiment [3] and in experiment [4] was “inactive” each time.
`CC(C)(O)c1ccc2c(c1)C(=O)C[C@H]1[C@](C)(C(=O)O)CCC[C@]21C`: the Potency result in experiment [1], in experiment [2], in experiment [3] and in experiment [4] was “inactive” each time.
As to `COc1cccc(CNc2ccc(S(=O)(=O)Nc3nc4ccccc4s3)cc2)c1O`, the Potency result in experiment [1], in experiment [2], in experiment [3] and in experiment [4] was “inactive” throughout.
Consider `CC(CNS(=O)(=O)C(C)C)c1ccc(-c2ccc(C#N)cc2)cc1` (stereo not drawn), for which the Potency entry in experiment [1], in experiment [2], in experiment [3] and in experiment [4] was “inactive” each time.
On to `COc1cc(/C=C/C(=O)OC[C@H]2O[C@@H](OC3CC(C)=C(C(=O)O)C(C)(C)C3)[C@H](O)[C@@H](O)[C@@H]2O)cc(OC)c1O` (stereo partly drawn), for which the Potency entry in experiment [1], in experiment [2] and in experiment [3] was “inactive” throughout. For the same molecule, the Potency in experiment [4] is 3.27 µM (active).
On to `COC(=O)C1=CO[C@@H](O[C@@H]2O[C@H](CO)[C@@H](O)[C@H](O)[C@H]2O)[C@@H]2C(C)CC(=O)[C@]12O` (stereo partly drawn), for which the Potency result in experiment [1], in experiment [2], in experiment [3] and in experiment [4] was “inactive” throughout.
For `CCOC(=O)CNC(=O)[C@@H]1CCCN1C(=O)Cc1ccccc1` (PhAc-Pro-Gly-OEt), the Potency result in experiment [1], in experiment [2], in experiment [3] and in experiment [4] was “inactive” in each case.
For the molecule `C=C1CC23CC(=O)C4C(CO)(CO)CCCC4(C)C2CCC1C3` (stereo not drawn), the Potency entry in experiment [1], in experiment [2], in experiment [3] and in experiment [4] was “inactive” each time.
With `CC1=C2C(=O)C=C(CO)C2C2OC(=O)C(CS(=O)(=O)O)C2C(OC(=O)Cc2ccc(O)cc2)C1` (stereo not drawn), the Potency entry in experiment [1], in experiment [2] and in experiment [3] was “inactive” in each case. Also, in experiment [4], the Potency was 3.67 µM (active).
Take `O=C(OC[C@H]1O[C@H](O[C@]2(CO)O[C@H](CO)[C@@H](O)[C@@H]2O)[C@H](O)[C@@H](O)[C@@H]1O)c1ccc(O)cc1`: the Potency result in experiment [1], in experiment [2], in experiment [3] and in experiment [4] was “inactive” each time.
For `C[C@@H]1C[C@H]2OC(=O)[C@@]3(C)CCC[C@](C)(C23)[C@@]1(O)CCC1=CC(=O)OC1O` (stereo partly drawn), the Potency result in experiment [1], in experiment [2] and in experiment [3] was “inactive” in each case. The Potency in experiment [4] was 3.29 µM (active).
Turning to `CC1(C)CCC[C@@]2(C)[C@H]1[C@H](O)C=C(CO)[C@]2(O)CO`, the Potency result in experiment [1], in experiment [2], in experiment [3] and in experiment [4] was “inactive” each time.
Consider `COc1c2c(c(C)c3c1C(=O)OC3)OC1(C)CC(O)C34OC(O)(CCC3(C)C1C2)OC4(C)C` (stereo not drawn), for which the Potency result in experiment [1], in experiment [2], in experiment [3] and in experiment [4] was “inactive” throughout.
With `N#CN1CCC[C@@H](n2nc(-c3ccc(Oc4ccc(F)cc4F)cc3)c(C(N)=O)c2N)C1`, the Potency entry in experiment [1], in experiment [2], in experiment [3] and in experiment [4] was “inactive” in each case.
Take `C[C@@H]1CC[C@]2(C(=O)O)CC[C@]3(C)C(=CCC4[C@@]5(C)C[C@@H](O)[C@H](O)[C@@](C)(CO)C5CC[C@]43C)C2[C@H]1C` (stereo partly drawn): the Potency entry in experiment [1], in experiment [2], in experiment [3] and in experiment [4] was “inactive” each time.
On to `COC(=O)C1=COC(OC2OC(CO)C(O)C(O)C2O)C2C(C)C(OC(=O)/C=C/c3ccc(O)cc3)C(O)C12` (stereo not drawn), for which the Potency entry in experiment [1], in experiment [2] and in experiment [3] was “inactive” throughout. Moreover, the Potency in experiment [4] is 11.6 µM (active).
Consider `C=C1C(=O)O[C@@H]2/C=C(\C)CC/C=C(\C(=O)O[C@@H]3O[C@H](CO)[C@@H](O)[C@H](O)[C@H]3O)CC[C@@H]12`, for which the Potency entry in experiment [1], in experiment [2] and in experiment [3] was “inactive” each time. The Potency in experiment [4] is 4.12 µM (active).
As for `CC(=O)O[C@@H]1C(O)C[C@@]2(C)C(CC[C@@H](C)C23Cc2c(O)cc4c(c2O3)CNC4=O)C1(C)C` (stereo partly drawn), the Potency entry in experiment [1], in experiment [2], in experiment [3] and in experiment [4] was “inactive” each time.
As for `O=C(Cc1ccc(Cl)cc1)Nc1cnccc1C(=O)O`, the Potency entry in experiment [1], in experiment [2], in experiment [3] and in experiment [4] was “inactive” in each case.
As for `Cc1ccc(C)c(S(=O)(=O)n2cnc3ccccc32)c1`, the Potency result in experiment [1], in experiment [2], in experiment [3] and in experiment [4] was “inactive” in each case.
Turning to `CN1CCN(c2nc(-c3ccc(C(=O)NC4(C(=O)NCC#N)CCCCC4)cc3)cs2)CC1`, the Potency result in experiment [1], in experiment [2], in experiment [3] and in experiment [4] was “inactive” in each case.
For `CC1=C2CC(=O)C(C)CC/C=C(\C)CC2(O)OC1=O` (stereo not drawn), the Potency entry in experiment [1], in experiment [2], in experiment [3] and in experiment [4] was “inactive” throughout.
